Imprint erasure – genomic imprint erasure induction; 110,000 tested, 0.02% active; Potency, µM (doses to about 60.7 µM), for the others: at the highest dose activity change, positive = activation, actives largely listed as activators; mouse ES Peg3-LacZ reporter, beta-gal luminescence, 40 h
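Readout: BetaGlo luminescence (5 min, room temp) for LacZ from the normally silent maternal Peg3 allele in female Peg3LacZ-Neo ES cells. Cells 300/well, 40 h, 37C, 5% CO2. Data normalized per plate to negative controls.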
p53ts 32C tox – p53ts cell cytotoxicity, permissive temperature; H1299-p53A138V at 32C, ATP luminescence viability, 24 h; Potency, µM (series often up to 46.1 µM), for inactives: at the top dose activity change, negative = cytotoxicity, most hits filed as cytotoxic; 130,000 tested, 0.93% active; AID 924;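 also: 0% = DMSO and -100% = full killing by reference compound; nearly all actives have a fitted effect of over 55% in size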
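H1299-p53 A138V cells (temperature-sensitive p53) exposed 24 h to up to 46 uM compound at 32C, where p53 is wild-type in conformation. Viability read as ATP luminescence and normalised to DMSO and 100 uM tamoxifen. AC50 fitted with the Hill equation.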
p53ts 39C tox – p53ts cell cytotoxicity, nonpermissive temperature | 130,000 tested, 1.5% active | AID 902 | H1299-p53A138V viability at 39C, ATP luminescence, 24 h | Potency, µM (top dose mostly 46.1 µM), for the others: at the top dose activity change, negative = cell killing, hits mostly cytotoxic; also: % is scaled to controls: 0 for no effect and ±100 for the full control effect; nearly all actives have a fitted effect of over 55% in size
* = called active by the depositor; ? = inconclusive; . = not tested or not shown; [ ] = remark or other dose. Rows were chosen to be rich in hits. Some 1.8% of all compounds tested hit in one or more screens of this group. Calls follow the shape of the dose curve; as a rule, active = well fitted curve in the direction sought with a large enough effect; inconclusive = small, poorly fitted or top-dose-only effect, or another doubt; inactive = no such curve, though single readings can be large; an effect the other way counts as inactive or inconclusive. Potency is read from the fitted curve at half-maximal effect.

SMILES	Imprint erasure	p53ts 32C tox	p53ts 39C tox
COc1ccccc1C(=O)Nc1ccc2c(c1)nc(CN1CCN(C(C)=O)CC1)n2C	-24%	20%	9%
CCCCNc1nc(C)nc2c1nc(-c1ccccc1)n2CCCN1CCCCC1C (stereo not drawn)	-8%	-14%	-10%
Cc1ccc(NS(=O)(=O)c2ccc3[nH]c4c(c3c2)CCCCCC4)cc1Cl	-6%[10.9 µM]	1%	25µM*
COc1cc2c(cc1NC(=O)COc1cc(C)cc(C)c1)oc1ccccc12	-9%[10.9 µM]	0%	20%
CC(=O)Nc1ccc(NC(=O)CCc2c(C)nc3c(c(C)nn3-c3ccc(C)cc3)c2C)cc1	11%[10.9 µM]	-7%	7.9µM*
CC(C)(C)Nc1ncnc2c1cnn2-c1ccccc1	-24%	7.9µM*	10µM*
CO[C@H]1COC(=O)C/C=C\[C@H](C)[C@H](OC)COC(=O)[C@@H](C)COC(=O)C/C=C\[C@@H]1C	.	3%[9.22 µM]	17%[9.22 µM]
CC(C)CN(CC#N)CC(C)C	-14%[10.9 µM]	0%[9.22 µM]	2%[9.22 µM]
CC(C)(C)C(=O)Nc1ccc(Cl)c(-c2nc3ccccc3[nH]2)c1	-12%[10.9 µM]	-4%	3%
COc1ccc(O)c(C(=O)CC(=O)c2ccc(F)cc2)c1	-92%	6.3µM*	6.3µM*
C/C(CC/C(C)=N/O)=N/O	-1%[10.9 µM]	-1%[9.22 µM]	-1%[9.22 µM]
CCOc1ccc(C2c3c(-c4ccc(C)cc4)n[nH]c3C(=O)N2c2ccc(Cl)cc2)cc1 (stereo not drawn)	-11%[10.9 µM]	30%	?
Clc1cc(Cl)cc(Cl)c1	5%	-4%[1.84 µM]	6%
c1cc(-c2nc3ccccc3o2)nc(-c2nc3ccccc3o2)c1	-2%	-3%	3%
CC1(C)CC(N=C=O)CC(C)(CN=C=O)C1 (stereo not drawn)	0%	-13%[1.84 µM]	-13%
COc1cc(-c2nc3cccc(C)n3c2Nc2ccc3c(c2)OCCO3)ccc1O	7%[10.9 µM]	1%	3%
Cc1ccccc1NS(=O)(=O)c1ccc2[nH]cc(C(=O)N3CCCC3)c(=O)c2c1	-10%[10.9 µM]	2%	6%
CC(NC(=O)c1cccc(Nc2nc3ccccc3n3nnnc23)c1)c1ccccc1 (stereo not drawn)	.	-4%	.
C/C=C/C1Oc2ccc(OC)cc2N2C(=O)C(C)C(OCOC)C12 (stereo not drawn)	.	9%[9.22 µM]	7%[9.22 µM]
Nc1nc(Cl)nc2c1ncn2[C@@H]1O[C@H](CO)[C@@H](O)[C@H]1O	-2%	20µM*	?
COc1ccc(-c2noc(-c3ccccc3-c3ccccc3)n2)cc1OC	-16%	10%	-1%
COC(=O)C/C=C1\c2ccccc2C(OC)C1C (stereo not drawn)	.	6%[9.22 µM]	10%[9.22 µM]
Fc1ccc(-n2ncc3c(NCCCN4CCOCC4)ncnc32)cc1	24%[10.9 µM]	-8%	?
COc1ccc(CCNC(=O)CCCn2c(=O)c3ccccc3n(CC(=O)Nc3cccc(C)c3)c2=O)cc1OC	-3%[10.9 µM]	19%	1%
CCN(CC(=O)O)CC(=O)O	-5%[10.9 µM]	2%[9.22 µM]	7%[9.22 µM]
SMILES	Imprint erasure	p53ts 32C tox	p53ts 39C tox
COc1ccc(OCc2cccc(C(=O)O)c2)cc1	-90%	6.3µM*	5µM*
Cc1cc(Cl)ccc1NC(=O)c1cc2ccccn2n1	-17%[10.9 µM]	10µM*	5µM*
CC(=O)c1cccc(-n2c(=O)c3c4c(sc3n(CC(=O)c3ccc(Cl)cc3)c2=O)CN(C(C)=O)CC4)c1	4%[10.9 µM]	9%	?
Fc1ccc(C2=CC(c3ccc(F)cc3)n3c(nc4ccccc43)N2)cc1 (stereo not drawn)	-21%[10.9 µM]	10µM*	13µM*
CN(C)c1ccc(C(=O)Nc2nc3c(s2)CCCC3)cc1	-90%	?	?
CCN(CC)CCCC(C)Nc1c2ccc(Cl)cc2nc2ccc(OC)cc12 (stereo not drawn)	-38%	5µM*	10µM*
COc1ccc(S(=O)(=O)Nc2cccc(-c3ccc(N4CCC(C)CC4)nn3)c2)c(OC)c1	-7%[10.9 µM]	10µM*	16µM*
Cc1ccc(C(CC(=O)NCC2(c3ccccc3)CCCC2)c2ccccc2)c(O)c1 (stereo not drawn)	-5%[10.9 µM]	-27%	16µM*
O=C(O)c1coc2ccccc12	-2%	-2%	-7%
Cn1c(C(=O)Nc2ccc3c(c2)OCO3)cc2sccc21	-52%	?	16µM*
O=c1cc(-c2ccccc2O)oc2cc(O)ccc12	.	-28%	?
CC[C@]1(O)C[C@H]2CN(CCc3c([nH]c4ccccc34)[C@](C(=O)OC)(c3cc4c(cc3OC)N(C=O)[C@H]3[C@@](O)(C(=O)OC)[C@H](OC(C)=O)[C@@]5(CC)C=CCN6CC[C@]43[C@H]65)C2)C1	.	?	32µM*
O=C(/C=C/N1CCOCC1)c1cc2ccccc2o1	-41%	13µM*	?
O=C1[C@@H]2[C@H]3[C@H](O)[C@H](O)C/C(=N/OCc4ccccc4)[C@H]3CC[C@H]2C(=O)N1c1ccc(F)cc1F	.	0%[9.22 µM]	3%[9.22 µM]
O=c1c2oc3ccccc3c2n(Cc2cccc(Cl)c2)c(=O)n1Cc1ccco1	-8%[10.9 µM]	15%	19%
Cc1ccc2nc3sc(C(=O)N4CCOCC4)c(N)c3cc2c1	-34%	6.3µM*	6.3µM*
Cc1cc2nc(-c3cccnc3SCC(=O)NCc3ccco3)[nH]c2cc1C	-94%	5µM*	5µM*
O=S1(=O)C=C(Sc2nc3cc(Cl)ccc3o2)c2ccccc21	-37%	10µM*	20µM*
CCOC(=O)c1c(-c2ccc(OC)cc2)oc2ccc(OCc3ccccc3C)cc12	-9%[10.9 µM]	-3%	-10%
Cc1cccc(NC(=O)CSc2nccn2Cc2ccc(F)cc2)c1C	-6%[10.9 µM]	10%	-32%
CC1=C(C(=O)NCc2ccc(C)cc2)C2(CCCCC2)OC1=O	-9%[10.9 µM]	2%	?
O=C(Nc1ccc(CN2CCCCC2)cc1)c1ccc2c(c1)OCO2	-28%	-7%	-15%
Cn1nnc(NC(=O)c2ccc3ccccc3c2)n1	.	?	-19%
CCc1ccc2oc(C(=O)NCC(c3ccc(Cl)cc3)N3CCOCC3)c(C)c2c1 (stereo not drawn)	-11%[10.9 µM]	9%	7%
COC(=O)CSc1nc2sc3c(c2c(=O)n1Cc1ccccc1)CCC(C(C)(C)C)C3 (stereo not drawn)	-5%[10.9 µM]	11%	-11%
SMILES	Imprint erasure	p53ts 32C tox	p53ts 39C tox
CN(C)c1ccc(-c2nc(-c3ccccn3)no2)cc1[N+](=O)[O-]	-8%[10.9 µM]	-19%	-12%
Cc1ccc2[nH]c(=O)c3cc(C(=O)NCCCN4CCC(C)CC4)sc3c2c1	-8%[10.9 µM]	0%	?
O=C(CN1C(=O)COc2ccc(S(=O)(=O)NC3CCCC3)cc21)Nc1ccc(Cl)cc1	.	0%	.
CCOC(=O)c1ccc(N2C(=O)c3n[nH]c(-c4cccs4)c3C2c2ccc(OCC)cc2)cc1 (stereo not drawn)	-19%[10.9 µM]	36%	?
CC(=O)c1ccc(NC(=O)c2cc3c([nH]c2=O)CC(c2ccccc2)CC3=O)cc1 (stereo not drawn)	4%[10.9 µM]	2%	-2%
COc1ccc(C)cc1NC(c1nnc(-c2ccccc2)o1)c1ccc(F)cc1Cl (stereo not drawn)	17%[10.9 µM]	11%	-5%
N=c1cc(C2(O)CCCCC2)n2c(nc3ccccc32)s1	-51%	1µM*	1.3µM*
NC(=O)CCCCn1ccc(NC(N)=NCC(F)(F)F)n1	2%	-5%	-2%
Nc1ncnc2c1ncn2[C@@H]1O[C@H](CO)[C@H](O)[C@H]1O	1%	.	.
Cc1cc(C)nc(Nc2ccc(N3CCOCC3)cc2)n1	-15%	13µM*	?
CC(=NCc1ccco1)c1c(O)n(C2CCCCC2)c(=O)[nH]c1=O	-10%	9%	8%

Compound activity (PubChem BioAssay)
